Data: the supplement of paper PMC9262897, “Low-cost anti-mycobacterial drug discovery using engineered E. coli” (Nature Communications, 2022)
Counter-ions that a name gives are not always drawn. ± gives the standard deviation of the averaged measurements.

tested on: E. coli TESEC Alr+ wild-type control; experiment: growth (OD600 after 10 h); higher = more growth (less inhibition); settings: compound 0.1 mM; raw OD600 reference: median of DMSO wells 0.49, cell-free background 0.052
Protocol: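 TESEC Mtb Alr E. coli (ΔaraC ΔtolC ΔentC Δalr ΔdadX, arabinose-inducible Mtb Alr) or the Alr+ wild-type control strain, grown in defined M9-fructose medium without D-alanine in 96-well plates with Prestwick library compounds at 0.1 mM and 1% DMSO. Low Alr induction is 0.1 µM arabinose and high induction is 10 mM arabinose.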

| Compound | growth |
| --- | --- |
| O=C1C(=O)c2ccccc2C(O)=C1C1CCC(c2ccc(Cl)cc2)CC1 (stereo not given) [Atovaquone] | 0.545 ± 0.044 |
| CC[C@H]1OC(=O)[C@H](C)[C@@H](O[C@H]2C[C@@](C)(OC)[C@@H](O)[C@H](C)O2)[C@H](C)[C@@H](O[C@@H]2O[C@H](C)C[C@H](N(C)C)[C@H]2O)[C@](C)(O)C[C@@H](C)[C@@H]2N[C@@H](COCCOC)O[C@H]([C@H]2C)[C@]1(C)O [Dirithromycin] | 0.0524 ± 0.00093 |
| CC(C)(Oc1ccc(Cl)cc1)C(=O)O [Clofibric acid] | 0.547 ± 0.1 |
| Cc1cc2c(cc1S(N)(=O)=O)S(=O)(=O)CCC2 [Meticrane] | 0.423 ± 0.008 |
| O=C(O)Cc1cc(I)c(Oc2ccc(O)c(I)c2)c(I)c1 [Tiratricol, 3,3',5-triiodothyroacetic acid] | 0.0593 ± 0.0022 |
| Nc1cc(C(Cl)=C(Cl)Cl)c(S(N)(=O)=O)cc1S(N)(=O)=O [Clorsulon] | 0.53 ± 0.0087 |
| Cc1c(N(C)C)c(=O)n(-c2ccccc2)n1C [Amidopyrine] | 0.462 ± 0.039 |
| Nc1nc2ccc(OC(F)(F)F)cc2s1 [Riluzole hydrochloride] | 0.439 ± 0.011 |
| O=C(NCCO[N+](=O)[O-])c1cccnc1 [Nicorandil] | 0.481 ± 0.072 |
| CN[C@H](CC(C)C)C(=O)N[C@H]1C(=O)N[C@@H](CC(N)=O)C(=O)N[C@H]2C(=O)N[C@H]3C(=O)N[C@H](C(=O)N[C@H](C(=O)O)c4cc(O)cc(O)c4-c4cc3ccc4O)[C@H](O)c3ccc(c(Cl)c3)Oc3cc2cc(c3O[C@@H]2O[C@H](CO)[C@@H](O)[C@H](O)[C@H]2O[C@H]2C[C@](C)(N)[C@H](O)[C@H](C)O2)Oc2ccc(cc2Cl)[C@H]1O [Vancomycin hydrochloride] | 0.0581 ± 0.0048 |
| CCN(CC)CCCC(C)Nc1ccnc2cc(Cl)ccc12 (stereo not given) [Chloroquine diphosphate] | 0.549 ± 0.065 |
| NC(=O)N/N=C/c1ccc([N+](=O)[O-])o1 [Nitrofural] | 0.0529 ± 0.0016 |
| Cc1ccnc(NS(=O)(=O)c2ccc(N)cc2)n1 [Sulfamerazine] | 0.515 ± 0.075 |
| O=C1O[C@H]([C@@H](O)CO)C(O)=C1O [Ascorbic acid] | 0.483 ± 0.056 |
| NCCCCCC(=O)O [Aminocaproic acid] | 0.463 ± 0.025 |
| CSc1ccc2c(c1)C(N1CCN(C)CC1)Cc1ccccc1S2 (stereo not given) [Methiothepin maleate] | 0.04833 ± 0.00021 |
| CCCCC1=NC2(CCCC2)C(=O)N1Cc1ccc(-c2ccccc2-c2nnn[nH]2)cc1 [Irbesartan] | 0.528 ± 0.12 |
| COCCc1ccc(OCC(O)CNC(C)C)cc1 (racemic) [Metoprolol-(+,-) (+)-tartrate salt] | 0.494 ± 0.11 |
| CCOc1ccccc1OC(c1ccccc1)C1CNCCO1 (stereo not given) [Reboxetine mesylate] | 0.542 ± 0.061 |
| C1N2CN3CN1CN(C2)C3 [Methenamine] | 0.59 ± 0.14 |

| Compound | growth |
| --- | --- |
| Cc1cc(C)nc(NS(=O)(=O)c2ccc(N)cc2)n1 [Sulfamethazine sodium salt] | 0.482 ± 0.088 |
| COc1c(O[C@@H]2O[C@H](CO)[C@@H](O)[C@H](O)[C@H]2O)cc2c(c1OC)-c1ccc(SC)c(=O)cc1[C@@H](NC(C)=O)CC2 [Thiocolchicoside] | 0.51 ± 0.076 |
| CN(C)CCOC(=O)COc1ccc(Cl)cc1 [Meclofenoxate hydrochloride] | 0.511 ± 0.083 |
| NC(=O)c1ncn([C@@H]2O[C@H](CO)[C@@H](O)[C@H]2O)n1 [Ribavirin] | 0.54 ± 0.043 |
| CN(C/C=C/C#CC(C)(C)C)Cc1cccc2ccccc12 [Terbinafine] | 0.358 ± 0.013 |
| CN(C)CCc1c[nH]c2ccc(Cn3cncn3)cc12 [Rizatriptan benzoate] | 0.633 ± 0.061 |
| Cc1c(-c2ccccc2)oc2c(C(=O)OCCN3CCCCC3)cccc2c1=O [Flavoxate hydrochloride] | 0.414 ± 0.023 |
| CC(Oc1ccccc1)C(=O)N[C@@H]1C(=O)N2[C@@H]1SC(C)(C)[C@@H]2C(=O)O (stereo not given in full) [Phenethicillin potassium salt] | 0.482 ± 0.075 |
| CCn1cc(C(=O)O)c(=O)c2cc(F)c(N3CCNC(C)C3)c(F)c21 (stereo not given) [Lomefloxacin hydrochloride] | 0.0513 ± 0.0014 |
| CC(C)NCC(O)c1ccc2ccccc2c1 (stereo not given) [Pronethalol hydrochloride] | 0.473 ± 0.048 |
| CC(=O)OCC(=O)[C@@]1(O)CC[C@H]2[C@@H]3CCC4=CC(=O)CC[C@]4(C)[C@@]3(F)[C@@H](O)C[C@@]21C [Fludrocortisone acetate] | 0.459 ± 0.028 |
| Cc1noc(NS(=O)(=O)c2ccc(N)cc2)c1C [Sulfisoxazole] | 0.588 ± 0.015 |
| N=C(N)c1ccc(OCCCCCOc2ccc(C(=N)N)cc2)cc1 [Pentamidine isethionate] | 0.194 ± 0.068 |
| Cc1ccc(-c2cc(C(F)(F)F)nn2-c2ccc(S(N)(=O)=O)cc2)cc1 [Celecoxib] | 0.425 ± 0.11 |
| Cn1c(NCCN(CCO)CCCc2ccc([N+](=O)[O-])cc2)cc(=O)n(C)c1=O [Nifekalant] | 0.534 ± 0.067 |
| COC1=C(OC)C(=O)C(CCCCCCCCCCO)=C(C)C1=O [Idebenone] | 0.0491 ± 0.0001 |
| CN(C)CCC(c1ccc(Cl)cc1)c1ccccn1 (stereo not given) [Chlorpheniramine maleate] | 0.466 ± 0.037 |
| CN1CCC[C@@H]1CCO[C@](C)(c1ccccc1)c1ccc(Cl)cc1 [Clemastine fumarate] | 0.218 ± 0.29 |
| C=CCOc1ccccc1OCC(O)CNC(C)C (stereo not given) [Oxprenolol hydrochloride] | 0.554 ± 0.095 |
| COc1ccccc1OCC(O)CN1CCN(CC(=O)Nc2c(C)cccc2C)CC1 (stereo not given) [Ranolazine] | 0.471 ± 0.068 |
